{"source": "PubChem BioAssay (EPA / NIEHS)", "note": "Results filed as inconclusive are left out. The source made the active and inactive calls. The calls were made as follows: active = hit-call score of the fitted dose curve at least 0.9, where 1 is the maximum; inconclusive = response in the unintended direction; inactive = score below 0.9.", "data": [{"molecular_target": "Cytochrome P450 2C19 (Homo sapiens) (UniProt P33261)", "assay": "NVS_ADME_hCYP2C19: NovaScreen (NVS) CYP450-related Enzyme Activity (ADME) Assay for human CYP2C19 (AID 2283113);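 as to AC50: potency for inhibition seen as loss of fluorescent signal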", "in_short": "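Biochemical CYP2C19 inhibition screen: insect-cell recombinant protein plus fluorescent substrate, 1 h, fluorescence intensity. Acetonitrile defined baseline activity. Single 10 uM concentration in duplicate, with concentration-response follow-up for actives.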", "values": [{"smiles": "ClC1=C(Cl)C(Cl)(Cl)C(Cl)=C1Cl", "outcome": "inactive"}, {"smiles": "CCCCC(CC)COC(=O)CCCCC(=O)OCc1ccccc1", "note": "(stereo not drawn)", "AC50": "13.2 µM (active)"}, {"smiles": "O=C(O)c1ccccc1C(c1ccc(O)cc1)c1ccc(O)cc1", "AC50": "5.38 µM (active)"}, {"smiles": "CCCCCCCCCCCCCCCS(=O)(=O)Oc1ccccc1", "AC50": "5 µM (active)"}, {"smiles": "CCC(=C(c1ccc(O)cc1)c1ccc(OCCN(C)C)cc1)c1ccccc1", "AC50": "3.91 µM (active)"}, {"smiles": "COc1ccc([N+](=O)[O-])cc1N", "outcome": "inactive"}]}, {"molecular_target": "human AKT serine/threonine Kinase 1 (AKT1), AKT1 (gene 207) (UniProt P31749)", "sequence (P31749 whole entry, looked up)": "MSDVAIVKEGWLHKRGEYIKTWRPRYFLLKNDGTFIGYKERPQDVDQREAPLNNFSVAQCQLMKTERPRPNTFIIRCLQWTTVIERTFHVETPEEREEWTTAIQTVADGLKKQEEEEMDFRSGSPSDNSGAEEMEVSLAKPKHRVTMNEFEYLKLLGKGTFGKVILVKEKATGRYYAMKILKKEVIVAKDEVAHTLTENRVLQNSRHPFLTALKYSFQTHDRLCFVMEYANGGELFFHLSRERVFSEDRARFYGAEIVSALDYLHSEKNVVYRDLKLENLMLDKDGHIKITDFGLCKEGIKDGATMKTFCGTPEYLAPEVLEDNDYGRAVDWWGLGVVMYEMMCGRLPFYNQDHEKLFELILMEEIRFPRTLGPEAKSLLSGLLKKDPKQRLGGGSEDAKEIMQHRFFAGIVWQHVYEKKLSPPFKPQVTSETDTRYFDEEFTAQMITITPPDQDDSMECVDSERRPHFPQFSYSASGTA", "assay": "NVS_ENZ_hAKT1: NovaScreen (NVS) Enzymatic Assay for human AKT serine/threonine Kinase 1 (AKT1) (AID 2283138)", "in_short": "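Recombinant AKT1, specific substrate, cell-free; 1 h; fluorescence intensity/electrophoretic mobility shift. Duplicate single-point 25 uM, then singleton CRC max 50 uM. DMSO = negative control/baseline; signal loss = inhibition.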", "values": [{"smiles": "CCCCCCCCOC(=O)CCCCCCCCC(=O)OCCCCCCCC", "outcome": "inactive"}, {"smiles": "N#C[C@@H]1CC(F)(F)CN1C(=O)CNC1CC2CCC(C1)N2c1ncccn1", "note": "(stereo partly drawn)", "outcome": "inactive"}, {"smiles": "CCC(=C(c1ccc(O)cc1)c1ccc(OCCN(C)C)cc1)c1ccccc1", "outcome": "inactive"}]}, {"molecular_target": "human Beta-secretase (BACE), BACE1 (gene 23621) (UniProt P56817)", "sequence (P56817 whole entry, looked up)": "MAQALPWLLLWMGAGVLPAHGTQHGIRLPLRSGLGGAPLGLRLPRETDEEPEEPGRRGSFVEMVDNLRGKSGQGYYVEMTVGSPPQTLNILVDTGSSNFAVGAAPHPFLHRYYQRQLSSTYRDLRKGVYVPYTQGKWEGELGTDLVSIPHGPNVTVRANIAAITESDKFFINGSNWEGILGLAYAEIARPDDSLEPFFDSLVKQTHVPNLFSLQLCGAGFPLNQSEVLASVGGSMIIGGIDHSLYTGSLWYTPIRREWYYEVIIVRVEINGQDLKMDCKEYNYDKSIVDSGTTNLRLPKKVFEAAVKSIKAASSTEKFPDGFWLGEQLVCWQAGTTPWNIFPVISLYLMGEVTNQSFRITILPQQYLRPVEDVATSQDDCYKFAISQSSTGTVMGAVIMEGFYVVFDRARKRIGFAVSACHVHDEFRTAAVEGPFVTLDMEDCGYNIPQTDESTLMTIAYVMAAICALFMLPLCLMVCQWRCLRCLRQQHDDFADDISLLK", "assay": "NVS_ENZ_hBACE: NovaScreen (NVS) Enzymatic Assay for human Beta-secretase (BACE) (AID 2283140);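 also: hits are inhibitors that reduce fluorescent substrate signal versus DMSO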", "in_short": "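Compounds were first tested in duplicate at 25 uM, then actives in concentration series, against recombinant BACE1 from SF9 cells. Enzyme activity was measured by fluorescence intensity 1 hour after dosing, with DMSO as negative control.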", "values": [{"smiles": "c1ccc2c(c1)Cc1ccccc1-2", "outcome": "inactive"}, {"smiles": "COC(=O)CCCCC(=O)OC", "outcome": "inactive"}, {"smiles": "CC(C)(C)c1ccc(O)c(C(C)(C)C)c1", "outcome": "inactive"}, {"smiles": "CCC(=C(c1ccc(O)cc1)c1ccc(OCCN(C)C)cc1)c1ccccc1", "AC50": "16.1 µM (active)"}]}]}
